Screens deposited in PubChem by The Scripps Research Institute Molecular Screening Center.
An excerpt weighted towards active compounds, which were near 1.1% of everything screened.
SRC2 inh: human SRC2 (NCOA2) inhibition. actives 0.17% (n = 370,000). inhibition, % at 9 µM. HEK293 GAL4-SRC2 luciferase reporter, luminescence. Q15596;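 active = inhibition above the mean inhibition of all tested compounds plus 3 SD, set per campaign, cut at about 52% in these data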
GalR3 antagonist: blocks the human galanin receptor 3; HEK293 GalR3-CNG cAMP membrane potential fluorescence; galR3 body fused to GalR1 C-terminus; actives 0.44% (n = 360,000); inhibition, % at 3 µM; O60755;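 active = inhibition above the screen-wide average plus 3 SD, cut at about 13% in these data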;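 note: forskolin and galanin both at EC90 stimulate the cells; cAMP rise reported by CNG channel membrane potential dye signal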
SRC1 inh: inhibits human SRC1 coactivator; Q15788; HEK293 GAL4-SRC1 luciferase reporter, luminescence; inhibition, % at 3.6 µM; actives 0.12% (n = 360,000); AID 588354;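 active = inhibition above the campaign mean plus 3 SD, with each screening campaign given its own cutoff, cut at about 60% in these data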
NR2F2 inh: inhibitors of human COUP-TFII (NR2F2) | P24468 | HEK293T NGFI-A luciferase reporter, luminescence | inhibition, % at 8.6 µM | actives 0.7% (n = 370,000) | AID 686940;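 active = inhibition above a per-plate cutoff, mean inhibition of test wells between control levels plus 3 SD, cut at about 38% in these data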;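 note: cells cotransfected with COUP-TFII expression vector driving the NGFI-A reporter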
SRC3 inh: inhibits human SRC3 coactivator | actives 0.17% (n = 360,000) | HEK293 GAL4-SRC3 luciferase reporter, luminescence | Q9Y6Q9 | inhibition, % at 3.6 µM;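 active = inhibition above a per-campaign cutoff, the mean of all compounds plus 3 SD, cut at about 60% in these data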;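 note: higher means less SRC3-driven luciferase light from the GAL4 reporter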
NR5A2 inv ag: NR5A2 inverse agonism in reporter assay. O00482. HEK293T StAR-luciferase reporter, LRH-1 transfected, 24 h. inhibition, % at 3.6 µM. actives 0.13% (n = 360,000);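 active = inhibition above the mean inhibition of all tested compounds plus 3 SD, cut at about 73% in these data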
Gal4-VP16 ctr: inhibits VP16 reporter, flagging COUP-TFII antagonist hits; inhibition, % at 8.5 µM; shares compounds with NR2F2 inh; actives 25% (n = 2,500); HEK293 Gal4-VP16 luciferase reporter, luminescence; in the data active = inhibition above about 13%
COUP-TFII conf: confirmation of human COUP-TFII (NR2F2) inhibitors; shares compounds with NR2F2 inh; HEK293 NGFI-A luciferase reporter, luminescence; inhibition, % at 8.5 µM; actives 45% (n = 2,500); AID 687008;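 active = mean inhibition over three repeats above a set limit taken from the earlier primary screen, cut at about 38% in these data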
Hits are given with their value; – = inactive; · = not tested or not shown.

SMILES	SRC2 inh	GalR3 antagonist	SRC1 inh	NR2F2 inh	SRC3 inh	NR5A2 inv ag	Gal4-VP16 ctr	COUP-TFII conf
CCOC(=O)C1CCN(c2cc(C)nc3ccc(OC)cc23)CC1	–	–	–	42	–	–	–	–
CCOC(=O)[C@]12CCCCC/C=C\1N(Cc1ccc(OC)cc1)C(=O)[C@H]2CC(=O)N1CCCC1	–	·	·	–	·	·	·	·
CCOc1ccc(S(=O)(=O)NCc2ccccn2)cc1	–	–	–	–	–	–	·	·
Cc1csc(CNc2ncnc3ccc(-c4ccoc4)cc23)c1	–	–	–	39.9	–	–	–	–
N#CC(C#N)c1ccnc2ccccc12	–	–	–	40	–	–	–	–
CCc1ccc(C(=O)Nc2ccc(OC)c(S(=O)(=O)N3CCOCC3)c2)cc1	–	–	–	–	–	–	·	·
O=C(N/N=C/c1sc(N2CCOCC2)nc1-c1ccccc1)c1cccc(S(=O)(=O)N2CCCC2)c1	–	–	65.3	37.6	76.0	85.5	–	66.8
CN(C(=O)C(C)(C)C)c1ccc(OCC(=O)N2CCc3ccccc3C2)cc1	–	–	–	48	–	–	–	48
CCC(C)Cn1c(C)nc2ccccc21 (configuration not stated)	–	–	–	–	–	–	·	·
CC(C)(C)c1ccc(C(=O)NCCOc2ccccc2)cc1	–	–	–	–	–	–	·	·
O=C(Nc1ccc(S(=O)(=O)NCc2cccnc2)cc1)c1ccccc1Cl	–	–	–	40	–	–	–	–
CC1(C)C=Cc2ccc(O)c(C(=O)/C=C/c3ccccc3)c2O1	·	·	·	44	·	·	18	–
Cc1ccc(S(=O)(=O)N2CCCCC2)cc1NCC(=O)Nc1ccc(Br)cc1F	–	–	–	55	–	–	–	–
COc1ccc2c(c1)c(C(C)=O)c(C)n2CCc1ccccc1	–	–	–	53.0	–	–	–	–
COc1ccc(-c2nnc3n2N=C(c2cccc([N+](=O)[O-])c2)CS3)cc1	–	·	·	–	·	·	·	·
O=S1(=O)c2ccc(Br)cc2OC[C@@H](Cc2ccccc2)N1Cc1cn(Cc2ccccc2)nn1	–	·	·	–	·	·	·	·
O=C(NCc1cccc(Cl)c1)O[C@H]1CC[C@@]23CCCN2C(=O)CCC[C@H]3C1	·	·	·	–	·	·	·	·
COc1cc(OC)cc(-c2cc3nc(C)c(CCC(=O)O)c(C)n3n2)c1	78	–	–	89	–	–	89	97
OC(C1=CC(=Cc2ccncc2)c2ccccc21)c1ccncc1 (configuration not stated)	–	–	–	37.4	–	–	–	–
N#CC1=C(N)Oc2n[nH]c(-c3ccc(F)cc3)c2C1c1cccc(OC(=O)N2CCOCC2)c1 (configuration not stated)	–	–	–	–	–	–	·	·
CCCCN(c1ccccc1)c1ncnc(N)c1[N+](=O)[O-]	57	–	61	52	63	–	15	–
N#CCC[C@H]1CC[C@]2(CCCN(C(=O)c3ccccc3)C2)O1	–	·	·	–	·	·	·	·
S=C(NCc1ccc(Cl)cc1)NC1CCN(Cc2ccccc2)CC1	–	–	–	51.7	–	–	–	–
COc1ccccc1NC(=O)OC1CCC12CCCCC2 (configuration not stated)	–	·	·	–	·	·	·	·
c1csc(CCNc2ncnc3sc4c(c23)CCC4)c1	–	–	–	67	–	–	–	46
Cc1ccc(C(=O)c2cccc(N)c2)cc1C	80	–	–	72	–	–	62	41
COc1ccc(S(=O)(=O)NCc2cccnc2)cc1Br	–	–	–	48	–	–	–	39
